SMILES strings stand for the structures. Values joined by “and” are separate entries in the source; they are usually repeats but may differ in a detail not shown here. Equal entries are not always repeated. About 83,000 compounds went through this panel and 20% of them were active in at least one assay; those are over-represented in the sample as a whole.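 Single-concentration screen, 48 h exposure, 96-well plates. Endpoint: percent growth. Below 10 = active.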 Unmarked numbers belong to inactive results. Active and inactive are the calls of the source.

This assay has as its system HL-60(TB) leukemia. Kind of assay: NCI-60 one-dose screen, 48 h (100 = growth as untreated, 0 = no growth, -100 = all killed). The following applies: 10 µM unless noted. The method, then:
Growth inhibition of the HL-60(TB) human tumor cell line is measured as a screen for anti-cancer activity. Cells are grown in 96 well plates and exposed to the test compound for 48 hours. Compounds are tested at a single concentration, which is 10^-5 M for most compounds. The reported endpoint is percent growth (GI% or GIPRCNT), where numbers from 0 - 100% represent growth inhibition, and numbers from -100% - 0 represent cell death. For example, a value of 40 represents 60% growth inhibition. A value of 0 means no net growth occurred over the course of the experiment. A value of -40 indicates 40% of cells at the beginning of the experiment died by the end of the experiment. A value of -100 means all cells are dead at the end of the experiment.
NCI-60 Human Tumor Cell Lines Screen was performed using the standard one-dose NCI protocol, which is described in more detail at https://dtp.cancer.gov/discovery_development/nci-60/default.htm.
Compounds with GIPRCNT values below 10 were considered active. Activity score was based on GIPRCNT using the following formula: […]
Score is 0 for GIPRCNT values of 100 or above, 50 for GIPRCNT values of 0, and 100 for GIPRCNT values of -100.
As for `NC(CCc1nc2ccccc2c(=O)[nH]1)C(=O)O` (stereo not given), the growth was 103%.

For the compound `O=C(c1ccc(Cl)cc1)C(NCCO)c1ccc(Cl)cc1` (stereo not given), the growth was 86.9% and 116%.

Turning to `CNc1ccc(O)cc1`, the growth was 103% and 93%.

As for `CC(=O)OC1C=CC(OC(C)=O)O1` (stereo not given), the growth was 102%.

For the compound `Cc1ccc2nc(C[n+]3ccc4ccccc4c3)ccc2c1`, the growth is 26.1%.

In the case of `Nc1ncncc1-c1ccc(F)cc1`, the growth is 103%.

As to `O=C(Cc1ccccc1)Cc1ccccc1`, the growth is 99.2%.

For the compound `O=C1CCC(N2Cc3c(C#CCCCNC(=O)c4cc5c(o4)C(=O)c4ccccc4C5=O)cccc3C2=O)C(=O)N1` (stereo not given), the growth was -1.27% (active).

For `CC(C)(C)c1nc2c(s1)c1nc(N)ncc1c1ccc(NS(=O)(=O)c3c(F)cccc3F)c(F)c12`, the growth is 79.9%.

Take `Fc1ccc(CNc2c3ccccc3nc3ccccc23)c(F)c1`: the growth was 58.3%.

Turning to `COc1cc2nc(-c3ccc(C(F)(F)F)cc3)cc(OCCCN3CCC(O)CC3)c2cc1OC`, the growth is 27.3%.

On to `CCSc1nnc2c3cc(Br)ccc3n(C)c2n1`, for which the growth is 110%.

With `CN1CCN(Cc2occc(=O)c2O)CCN(C)CCN(Cc2occc(=O)c2O)CC1`, the growth is 98.8% and 48.1%.

In the case of `C=C1C(=O)O[C@H]2[C@H]1CC/C(COC(=O)N[C@H]1C[C@H](O[C@H]3C[C@](O)(C(=O)CO)Cc4c(O)c5c(c(O)c43)C(=O)c3c(OC)cccc3C5=O)O[C@@H](C)[C@H]1O)=C\CC[C@@]1(C)O[C@@H]21`, the growth is -31.2% (active).

Regarding `CC(=O)N1c2ccccc2NC2=C(C(=O)N(C)C2(C)C)C1C` (stereo not given), the growth was 7.5% (active).

Regarding `CC12CCCCC1C(C(N)=O)C(=O)O2` (stereo not given), the growth is 102%.

In the case of `O=C(Nc1cccc(F)c1)c1cc(=O)[nH]c2cc(Br)ccc12`, the growth was 3.41% (active).

As to `COc1ccc2nc(-c3ccc(Cl)cc3)cc(-c3nnc(SCC(=O)Nc4ccc(/C(C)=N\O)cc4)o3)c2c1`, the growth is 61.9%.

For `Nc1ncnc2c1ncn2C1CC(O)C(CO)O1` (stereo not given), the growth is 79.7% and 95.3%.

Take `O=[N+]([O-])c1cccc(N=C(Nc2cccc([N+](=O)[O-])c2)c2ccccc2)c1`: the growth is 102%.

In the case of `Cc1ccc2cccc(Oc3ccc(Nc4ncnc5onc(-c6ccccc6)c45)cc3)c2n1`, the growth was 94.9%.

For the compound `Oc1ccc(Cl)cc1/C=N\NC(=S)N/N=C/c1cc(Cl)ccc1O`, the growth was 12.2%.

With `C=C(CNCCc1ccc(O)cc1)[C@@H]1CC[C@]2(CO)CC[C@]3(C)[C@H](CC[C@@H]4[C@@]5(C)CCC(NCCO)C(C)(C)[C@@H]5CC[C@]43C)[C@@H]12` (stereo not given in full), the growth was -46.4% (active).

`C#Cc1ccccc1NC(=O)c1sc2nc3c(cc2c1N)CCCCCC3`: the growth is 92.7%.

Regarding `Nc1nc(-c2ccccc2)nc(N)c1N=O`, the growth is 18.8%.

Regarding `N#CCCN=Nc1c(O)[nH]c2ccc(F)cc12`, the growth was 110%.

`CC1=CSC2=NC(c3ccc(Cl)c(Cl)c3)=CC(c3ccc(Cl)cc3)N12` (stereo not given): the growth was 47.7%.

Turning to `OC(COc1cccc2ccccc12)CN1CCN(c2ccc(Cl)cc2)CC1` (stereo not given), the growth was 55.5% and 75.2%.

`COc1cc2nc3c(=O)n(-c4ccc(C#N)cc4)cnn3c(=O)c2cc1OC`: the growth is 92.1%.

Regarding `O=c1oc2cc(OS(=O)(=O)c3ccc(F)cc3)ccc2c2c1CCCCC2`, the growth was 60.6%.

Consider `Nc1[nH][nH]c(=O)c1N=Nc1ccccc1`, for which the growth was 98.6% and 102%.

As to `Cc1ccc(C(C(N)=O)C(C(N)=O)c2ccccc2)cc1` (stereo not given), the growth is 84.7%.

Consider `CCOc1ccccc1NC(=O)CCl`, for which the growth is 104%.

Consider `CC(C)n1cnc2c(=S)nc[nH]c21`, for which the growth is 141%.

Regarding `O=c1[nH]c(=O)n(C2OC(CO)C(O)C2O)cc1I` (stereo not given), the growth was 77.5% and 86.6%.

Turning to `Cc1cccc(Cc2cnc(NC(=O)c3ccc4nnsc4c3)s2)c1`, the growth is 94.1%.

Take `COCCn1cc(-c2nc(-c3cc4cccnc4n3CCOC)cs2)c2cc(OC)ccc21`: the growth is 95.6%.

As to `Cc1ccc(C2=Nc3c(N)ncnc3NC(c3ccc4c(c3)OCO4)C2)cc1` (stereo not given), the growth is 33.2%.

As for `CCCCCCCCCCCCCCCCNC(=S)N/N=C/c1ccc(O)cc1O`, the growth was 49.9%.

On to `COc1c(/C(C)=N/N=c2sc(C(C)=O)nn2-c2ccc(Cl)cc2)c(Oc2ccccc2)c(OC)c2occc12`, for which the growth is 102% and 104%.

The values above are taken from PubChem BioAssay (NCI).
